Experimental findings from ChEMBL document CHEMBL4888484, “Replenishing the malaria drug discovery pipeline: Screening and hit evaluation of the MMV Hit Generation Library 1 (HGL1) against asexual blood stage Plasmodium falciparum ,using a nano luciferase reporter read-out” (2022) are described below.

Molecules are shown by their SMILES. The whole screen tested about 4,800 compounds, of which about 410 (8.5%) showed an effect of 50% or more. The full list was thinned out, with strong results kept by preference.

This test concerns Plasmodium falciparum. Put plainly: Confirmatory screen in NF54 pLDH assay, in single point, at 2uM, 72h. The class given is functional, Erythrocyte. Particulars: timepoint 72 hour.
With `O=C(NCc1ccco1)c1ccc2c(c1)OCO2`, the “% Inhibition” value worked out at -7%.
As for `COc1ccc(CNc2nc(-c3nnc(-c4ccccc4)o3)nc3ccccc23)cc1`, the figure is -3%; as for `CCN1c2cc(C)ccc2-n2cccc2C12CCNCC2`, -7%.
For the compound `COc1cccc(-c2cc3c(N4CCC(C(=O)NC[C@H]5CCCO5)CC4)nccn3n2)c1`, the “% Inhibition” value is 5%.
In the case of `CCS(=O)(=O)Nc1ccc(Br)cc1Cl`, the “% Inhibition” value is given as -1%.
As for `O=C1c2ccccc2C(=O)N1Cc1cnn(CC(F)F)c1`, the figure is 12%.
As for `Cc1c(Cl)cccc1C(=O)N1CCC[C@H](Cn2cncn2)C1`, the figure is 1%; as for `Cn1cc(C(=O)NCC2CCN(S(=O)(=O)c3cccs3)CC2)cn1`, 2%; as for `Nc1ccc(Cc2nnc3n2CCC3)cc1`, 8%.
Take `CN1CCN(c2c(F)cc3c(=O)c(C(=O)O)cn(-c4ccc(OC5CC6CCC5(C)C6(C)C)c(F)c4)c3c2F)CC1` (stereo unspecified): the “% Inhibition” value stood at -4%.
As for `Cc1ccccc1S(=O)(=O)NCc1nnc(C(=O)Nc2ccc(F)cc2F)s1`, the figure is 11%; as for `O=S(=O)(c1ccc(Cl)cc1)n1ccc(C2CC2)n1`, 4%; as for `CN(CCNC(=O)CCc1cn(-c2ccccc2)nc1-c1ccc2c(c1)OCO2)C1CCCCC1`, 49%.
With `COc1ccc(C2CC(c3ccccc3)N(C(C)=O)c3ncnn32)cc1` (stereo unspecified) the figure was -7%; with `Cc1ccc(C)c(-n2cnc(=O)n2[C@H]2CCN(C3CC3)C2=O)c1`, 51%.
As for `Cc1ccc(Cl)cc1N1CCN(C(=O)c2ccc3noc(-c4ccc(F)cc4)c3c2)CC1`, the figure is -13%; as for `COc1ccc(OC)c(-c2csc(N3C(=O)CC4CS(=O)(=O)CC43)n2)c1` (stereo unspecified), 10%.
As for `CC(C)(C)OC(=O)NC1CCN(c2ncc(C(=O)NCc3ccc(F)c(Cl)c3)c(N)n2)CC1`, the “% Inhibition” value is listed as -10%.
For the compound `O=C(CN1CCCC1)N1CCCN(S(=O)(=O)c2ccccc2)[C@H]1c1ccccc1`, the “% Inhibition” value was -2%.
With `CC(C)c1cc(=O)[nH]c(-n2nc(C3CC3)cc2NC(=O)c2ccc(F)cc2)n1`, the “% Inhibition” value is on record as 89%.
With `COC1(C)CN(c2cnc(C#N)cn2)C1`, the “% Inhibition” value was 2%.
With `C#C[C@H](C)OC(=O)c1cccc(Nc2cnccn2)c1` the figure was 10%.
In the case of `C[n+]1ccc(-c2ncc(-c3ccccc3)o2)c2ccccc21`, the “% Inhibition” value is 62%.
For the compound `COc1ccc(NC(=O)CC(C)(C)CC(=O)O)cc1`, the “% Inhibition” value was determined as 10%.
Take `COc1ccccc1-n1c(=O)[nH]c2nc(N3CCN(c4ccccn4)CC3)ncc2c1=O`: the “% Inhibition” value worked out at 3%.
Consider `C[C@H](NC(=O)c1ccco1)c1cc2c(cc1Br)OCCCO2`, for which the “% Inhibition” value is -9%.
With `CC(C)c1nc(CN(C)[C@@H](C)C(=O)Nc2nccs2)cs1` the figure was 23%; with `c1coc(CNc2nc(Nc3cccc4ccccc34)nc3ccccc23)c1`, 50%; with `Cc1cc2c(cc1C)N(CC(=O)Nc1ccc(C(F)(F)F)cc1)C(=O)CC(c1cccs1)=N2`, -23%.
As for `Cc1cc(NC(=O)Cn2c(=O)n(CCc3ccccc3)c(=O)c3ccccc32)no1`, the figure is 13%; as for `CN(CCN)c1ccc(Br)cc1C#N`, 9%.
With `O=C(NCC1CCCCC1)c1cn[nH]c1-c1ccccc1` the figure was 6%; with `Fc1cnc(OC2Cc3ccccc3C2)nc1`, 57%; with `COc1ccccc1CN1COc2cc3c(cc2C1)OCO3`, 52%.
Take `Cc1ccc(Oc2cc(C#N)c(C#N)cc2N2CCOCC2)cc1C`: the “% Inhibition” value came out at -9%.
With `Cc1c(C)c2ccc(NC(=O)c3cc4ccccc4o3)cc2[nH]c1=O` the figure was 78%; with `Cn1c(-c2ccc(Cl)c(Cl)c2)c[n+](CC(=O)c2ccc(F)cc2)c1N`, -12%.
As for `O=c1[nH]c2ccccc2nc1-c1cc(Br)ccc1NS(=O)(=O)c1cccc2nsnc12`, the figure is 3%; as for `CC[C@@H](CO)NCc1cccc(OC)c1OCC(=O)NC(C)(C)C`, -12%.
With `c1ccc(-c2cccnc2NCc2cscn2)cc1` the figure was -3%.
Turning to `CC(C)c1cccc(Nc2nc3ccncc3n(C(C)C)c2=O)c1`, the “% Inhibition” value is 94%.
As for `Cc1ccc(S(=O)(=O)CC(=O)NC(C)(C)C)cc1`, the figure is 5%; as for `CCCCC(=O)N1CCc2[nH]nc(C(=O)NCCc3ccc(OC)cc3)c2C1`, 2%.
With `Cc1ccc(NC(=O)Cn2c(C)nc3c(-c4ccccn4)nsc3c2=O)c(C)c1` the figure was 12%; with `CC(=O)N(Cc1ccccc1)c1ccc2c(c1)nc(Cn1nc(C)cc1C)n2C`, 5%; with `CC1CCN(Cc2ccc(CNCc3c[nH]nc3-c3ccc(F)cc3)cc2)CC1`, 50%.
As for `CN(C(=O)CN(CCO)c1ccc(Br)cc1)C1CC1`, the figure is 2%; as for `CC1(C)COC(=O)[C@H]1OCN1CCCC1=O`, -7%.
As for `CC(C)(C)c1ccc(C(=O)N[C@H]2CCCC[C@@H]2NC(=O)c2ccc(C(C)(C)C)cc2)cc1`, the “% Inhibition” value came to 2%.
With `COC(=O)c1ccc(Nc2nc(C)c3nc(C)n(-c4ccc(C(=O)OC)cc4)c3n2)cc1` the figure was 3%; with `Cc1ncccc1C(=O)NCCc1csc(-c2ccccc2)n1`, -19%; with `COc1ccc(-n2nc(C(=O)N3CCOCC3)c(=O)cc2OC)cc1`, 3%.
As for `CC(=O)N1CCn2c(nnc2[C@@H]2CCCN2S(=O)(=O)c2cc(F)ccc2F)C1`, the figure is 3%.
In the case of `Cc1cnc(C2CCC2)n1CCNS(=O)(=O)c1ccccc1`, the “% Inhibition” value was 2%.
With `Cn1ccc(C(=O)Nc2ccc(-c3ccccc3)cn2)cc1=O`, the “% Inhibition” value is -11%.
`CCC(CC)N1CC(C(=O)NC2COc3ccc(C)cc32)CC1=O` (stereo unspecified): the “% Inhibition” value is -21%.
With `Cc1ccccc1Cn1cnc2c1c(=O)n(C1CCCCC1)c(=O)n2-c1ccccc1Cl` the figure was 82%.
With `CCOC(=O)c1nc[nH]c1-n1nc(C)cc1C` the figure was 7%.
Regarding `O=C(CCc1ccccc1)Nc1ccc(-n2nn[nH]c2=O)cc1`, the “% Inhibition” value is listed as 15%.
As for `Cc1noc(C)c1C(=O)NC[C@H](O)Cn1ccccc1=O`, the figure is 6%.
Take `CCn1c(C)c(C)c2cc(C(=O)Nc3cccc(S(=O)(=O)N4CCOCC4)c3)ccc21`: the “% Inhibition” value is on record as 4%.
Take `Cc1ccc(C)c(-c2nc(Cn3c(=O)c4c(C)cc(C)nc4n(C)c3=O)c(C)o2)c1`: the “% Inhibition” value amounted to 3%.
With `CC(NC(=O)C1CCC1)C(=O)Nc1ccn(C(C)c2ccccc2)n1` (stereo unspecified) the figure was -6%.
With `Cc1ccccc1-c1cc2c(N3CCN(C4CCCCC4)CC3)nccn2n1` the figure was 4%; with `Cc1ccc(NC(=O)Nc2cccc(-c3ccc(N4CCN(C)CC4)nn3)c2)cc1C`, 13%.
For the compound `CCC(=O)Nc1nc2c(OC)cc(NS(=O)(=O)c3c(C)noc3C)cc2s1`, the “% Inhibition” value was 10%.
Take `O=C(NCC1CCOCC1)c1ccc2n[nH]c(=O)n2c1`: the “% Inhibition” value is on record as 6%.
In the case of `N#CC1(O)C(C2COC3(CCCCC3)O2)OC2OC3(CCCCC3)OC21` (stereo unspecified), the “% Inhibition” value was 10%.
Take `O=C(CCn1nc2ccccn2c1=O)N1CC(CC(F)F)C1`: the “% Inhibition” value is listed as 6%.
As to `CC1CN(CC(=O)NCCC#N)C(C)CO1` (stereo unspecified), the “% Inhibition” value amounted to 1%.
As for `Cc1cc(N(CCO)C2CC2)nc(C2CC2)n1`, the figure is -18%; as for `O=c1c2ccccc2nc2cc(-c3ccc(O)cc3)c(-c3ccccc3)nn12`, 28%.
As for `Clc1ccc(-c2noc(CN(Cc3cccs3)Cc3cccs3)n2)cc1`, the figure is 6%; as for `C[C@]1(CCc2ccc(O)cc2)Nc2ccccc2-c2nc(=O)c(-c3ccc(F)cc3)nn21`, -12%.
On to `Brc1cncnc1NC1CC1`, for which the “% Inhibition” value worked out at 9%.
With `COc1cc(N2CCn3c(nc4cc(Cl)ccc43)C2)ccc1NC(=O)C1CCCCC1` the figure was -13%; with `Cc1cc(-c2cncc(CN3CCCCC3)c2)ccc1F`, 8%; with `CC(C)(C)NC(=O)c1ncc(Br)cc1Br`, 5%.
As for `CN(C)CCCNCc1ccccc1F`, the figure is 10%.
For `O=C(Nc1ccc(N2CCCC2)c(F)c1)C(=O)Nc1ccon1`, the “% Inhibition” value is listed as -13%.
With `Cc1cc(CN2C(=O)N[C@@]3(CCCCc4ccccc43)C2=O)no1` the figure was 6%; with `CC1CCC(N2CC(C(=O)N(C3CC3)C(C)C(C)C)CC2=O)CC1` (stereo unspecified), 1%.
For `COc1cccc(CNCCCN2CCOCC2)c1OCc1ccc(F)cc1Cl`, the “% Inhibition” value is reported as 1%.
With `O=C(c1ccccc1)n1c(=O)n(C(=O)c2ccccc2)c2ccccc21` the figure was 7%.
With `Cc1noc(C2CCN(CC(=O)Nc3ccccc3C(=O)NCC(C)C)CC2)n1` the figure was 1%; with `Clc1cccc(CNCCCNc2ccncc2)c1Cl`, 95%; with `FC(F)(F)C1CCCC(NCc2c[nH]nc2-c2cccnc2)C1` (stereo unspecified), 3%.
As for `CO[C@H]1CCOC2(CCN(C(=O)c3ccccc3F)CC2)C1`, the figure is 9%; as for `Cc1ccc(CN2CCS(=O)(=O)CC2)o1`, -13%.
As to `C[C@H]1CCN(c2nc(-c3ccccn3)nc3c2CCC3)C1`, the “% Inhibition” value was found to be 93%.
As for `COc1ccc(-n2nc(C)c3c2NC(=O)C[C@@H]3c2ccccc2OCC(C)C)nn1`, the “% Inhibition” value is listed as -1%.
With `COc1ccc(CNCc2ccc(C)cc2)cc1Cn1ccnc1` the figure was 69%.
As for `Clc1cc(CN2CC[C@@]3(CCCOC3)C2)ccc1OCCN1CCOCC1`, the figure is 11%.
As for `Cc1ccn(Cc2nc(N)nc(N(C)C)n2)c(=O)c1C#N`, the figure is 4%; as for `CCc1ccc(-c2cc3c(=O)n(CC(=O)N4CC(C)CC(C)C4)ncn3n2)cc1` (stereo unspecified), 11%; as for `O=C(O)CCCC(=O)NCCc1ccc(Cl)cc1`, -19%.
For the compound `COc1ccc(OC)c(CCNC(=O)Cn2ccc3cc(S(=O)(=O)N4CCCC4)ccc32)c1`, the “% Inhibition” value turned out to be 11%.
Regarding `COc1ccc(Nc2nc(C(C(F)(F)F)(C(F)(F)F)C(F)(F)F)nc(C(C(F)(F)F)(C(F)(F)F)C(F)(F)F)n2)cc1`, the “% Inhibition” value was determined as 11%.
With `C[C@@H](C(=O)N1CCN(C/C=C/c2ccccc2)CC1)N1Cc2ccccc2C1=O`, the “% Inhibition” value was 0%.
As for `COc1ccc(Cl)cc1C(=O)N(C1CCOCC1)[C@H]1CCCN(S(C)(=O)=O)C1`, the figure is -12%.
As for `N#Cc1c(-c2ccccc2)cc(-c2ccccc2)nc1S(=O)(=O)Cc1ccccc1`, the figure is 43%.

The % Inhibition is the drop in the measured response relative to a control, in per cent.
